# Bcl-XL Bim block: inhibitors of Bim-Bcl-XL binding, primary screen, biochemical, multiplexed, bead flow cytometry, human Bcl-XL; Bcl-2-like protein 1 (Homo sapiens), Q07817; Bim peptide-Bcl-XL binding, fluorescence; inhibition, % at 10 µM; 190,000 tested, 0.04% active
# Bim-Bcl-2: inhibitors of Bim-Bcl-2 binding, primary screen, biochemical, multiplexed, human Bcl-2 family; Apoptosis regulator Bcl-2 (Homo sapiens), P10415; Bead-based flow cytometry, Bim peptide-Bcl-2 binding; inhibition, % at 10 µM; 190,000 tested, 0.06% active; AID 950, 2007; in the data active means inhibition above about 40%;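 further: 0% = no compound wells with probe peptide and 100% = reference peptide inhibitor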
# Target sequence (P10415 whole entry, looked up): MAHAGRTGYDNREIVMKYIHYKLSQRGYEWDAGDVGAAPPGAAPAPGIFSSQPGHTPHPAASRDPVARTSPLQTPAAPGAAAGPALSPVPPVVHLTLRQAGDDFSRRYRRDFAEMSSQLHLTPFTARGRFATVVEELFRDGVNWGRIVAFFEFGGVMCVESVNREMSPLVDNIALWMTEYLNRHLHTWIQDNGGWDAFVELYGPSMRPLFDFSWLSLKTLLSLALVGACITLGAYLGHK
# Bim-Bcl-W: inhibitors of Bim binding to Bcl-W, primary screen, biochemical, multiplexed, bead-based flow cytometry. inhibition, % at 10 µM. Bcl-2-like protein 2 (Homo sapiens), Q92843. 190,000 tested, 0.02% active. Bim peptide-Bcl-W binding;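 further: 0% = bound tracer without compound and 100% = peptide blocker; higher means less fluorescent Bim peptide bound to Bcl-W beads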
# Bcl-xL primary: inhibitors of human Bcl-xL, primary screen, biochemical, fluorescence polarization, HTS. Bcl-2-like protein 1 (Homo sapiens), Q07817. GST-Bcl-xL / FITC-Bim BH3 peptide fluorescence polarization. inhibition, % at 10.9 µM. 320,000 tested, 0.7% active. AID 2129, 2009;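 active means inhibition above the mean of all tested compounds plus 3 SD, cutoff set per campaign, cut at about 30% in these data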;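 further: 0% = DMSO wells and 100% = unlabeled Bim-BH3 peptide competitor; inhibitors lower millipolarization by displacing the labeled peptide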
# Bim-Bcl-B: inhibitors of Bim-Bcl-B binding, primary screen, biochemical, multiplexed, human Bcl-2 family; AID 951, 2007; 190,000 tested, 0.073% active; bead-based flow cytometry, Bim peptide-Bcl-B binding; inhibition, % at 10 µM; Bcl-2-like protein 10 (Homo sapiens), Q9HD36;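 further: 0% = tracer peptide without compound and 100% = reference inhibitor peptide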
# Target sequence (Q9HD36 whole entry, looked up): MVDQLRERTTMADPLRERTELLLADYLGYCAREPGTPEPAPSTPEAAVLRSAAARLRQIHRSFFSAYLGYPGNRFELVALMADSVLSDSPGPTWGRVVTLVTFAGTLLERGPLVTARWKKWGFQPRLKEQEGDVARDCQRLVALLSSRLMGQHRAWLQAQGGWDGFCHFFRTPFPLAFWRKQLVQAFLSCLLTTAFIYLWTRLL
# Bfl-1 Bim block: inhibitors of Bim binding to Bfl-1, primary screen, biochemical, multiplexed, bead-based flow cytometry | Bim-Bfl-1 binding inhibition | inhibition, % at 10 µM | 190,000 tested, 0.12% active;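 further: 0% = wells without compound plus tracer and 100% = blocker peptide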
# * marks the source's active call; other numbers are inactive results; . = no result shown. Sampled rows, rich in hits. Any-hit rate of the full collection: about 0.81%. Unless noted, no stated cut-off is given here; in the data, active means inhibition above about 40%.
SMILES,Bcl-XL Bim block,Bim-Bcl-2,Bim-Bcl-W,Bcl-xL primary,Bim-Bcl-B,Bfl-1 Bim block
COc1ccc(-c2nnn(CC(=O)N(CC(=O)NC3CCCC3)c3ccccc3F)n2)cc1OC,.,.,.,1,.,.
Cc1noc(C)c1C(=O)N(CC(=O)Nc1ccccc1Br)Cc1ccco1,.,.,.,2,.,.
COc1ccc(OC)c(N=c2ssnc2Cl)c1,0,5,7,4,-15,41*
CCCN1CC=C2C(C#N)=C(N)C(C#N)(C#N)C(c3cccc(OC)c3OC)C2C1 (configuration not stated),-3,0,-5,129*,-1,0
Cn1nc(C(=O)Nc2nc(-c3ccc(F)cc3)cs2)ccc1=O,.,.,.,-3,.,.
CCOC(=O)c1nnn(CC(=O)Nc2ccccc2)c1C(=O)OCC,0,0,0,0,0,4
CCCCC1=CC2=CC(=O)C(C)(OC(=O)CC)C(=O)C2=CO1 (configuration not stated),.,.,.,18,.,.
COc1ccc(C2OC34CCCCC3C(C#N)(C#N)C2(C#N)C(=N)O4)cc1 (configuration not stated),-9,-13,-5,135*,-13,-20
O=[N+]([O-])c1nn(-c2ccc3c(c2)OCCO3)n(O)c1=NCc1ccc(F)cc1,0,1,2,14,0,1
COc1ccc(C(=O)NCc2ccc3c(c2)cc(C)n3C)cc1OC,-1,-3,0,37*,-11,-9
O=[N+]([O-])c1cc([N+](=O)[O-])c2cc(-c3cccnc3)[nH]c2c1,.,.,.,36*,.,.
NS(=O)(=O)c1ccc(CNC(=O)c2cc(-c3ccccn3)nc3ccc(Cl)cc23)cc1,-5,-2,-5,41*,-2,-4
COc1ccc(N2CCN(CCCNC(=O)CCCn3c(=O)[nH]c4ccsc4c3=O)CC2)cc1,1,62*,4,3,67*,30
Cc1ccccc1SCC(=O)Nc1cc(C(F)(F)F)ccc1N1CCOCC1,.,.,.,2,.,.
CCN(CC(=O)NCc1ccc(Cl)cc1)C(=O)CCC(=O)c1ccc(C)cc1,.,.,.,4,.,.
CCc1ccc(N(C(=O)c2snc(C(N)=O)c2N)C(C(=O)NCC2CCCO2)c2cccs2)cc1 (configuration not stated),1,-1,1,0,-2,-6
Cc1cc2c(c(=O)n1Cc1ccco1)C(c1cccnc1)C(C#N)=C(N)O2 (configuration not stated),-1,-1,0,47*,1,-2
Cc1cc2cc(CNS(=O)(=O)c3ccccc3)ccc2n1C,8,5,6,36*,4,10
CC(C)Cn1c(N)c(C(=O)COC(=O)c2ccc([N+](=O)[O-])o2)c(=O)n(C)c1=O,0,3,2,1,0,0
COC(=O)/C(C(C)=O)=C(/C=C/C=C/N(C)C)N(C)C,-2,-5,4,12,-3,-8
CC(C)n1nnnc1SCC(=O)N1CCN(C(=O)c2ccco2)CC1,50*,18,31,7,93*,-2
CCOC(=O)C1=C(C)NC(=S)NC1c1ccsc1 (configuration not stated),-1,-2,-1,2,-15,4
Nc1c(C(=O)Nc2ccc(S(=O)(=O)N3CCCC3)cc2)sc2nc3ccc(OC(F)(F)F)cc3cc12,-3,0,-4,57*,-1,-6
CC(=O)c1c(Cl)nc2cccc3c2c1-c1ccccc1C3=O,.,.,.,54*,.,.
CC(C)CCNc1c(-c2cccs2)nc2ccccn12,0,-6,0,75*,-1,-5
SMILES,Bcl-XL Bim block,Bim-Bcl-2,Bim-Bcl-W,Bcl-xL primary,Bim-Bcl-B,Bfl-1 Bim block
CCCOc1ccccc1-c1nc2c([nH]1)c(=O)[nH]c(=O)n2C,-3,0,0,35*,0,-2
Cc1cc2ncn(/N=C/c3ccc(-c4ccccc4)o3)c2cc1C,1,0,0,8,0,0
COc1ccc2c(c1)CCN1C2CCN2C(=O)CCC21 (configuration not stated),.,.,.,45*,.,.
CCOc1ccc(N(C)S(=O)(=O)c2ccc(C)c(C(=O)OCC(=O)c3c[nH]c4ccccc34)c2)cc1,0,0,4,0,0,-1
COc1ccc(/C=N/c2c(-c3ccco3)nc3ccccn23)cc1OC,-4,0,3,39*,-1,-2
COCCn1c(C)cc(C(=O)COC(=O)C2CC(=O)N(CCc3ccc(OC)c(OC)c3)C2)c1C (configuration not stated),.,.,.,8,.,.
COC(=O)CCC(=O)OC1(C)C(=O)C2=CN(CCCCO)C(c3ccc(OC)cc3)=CC2=C(Br)C1=O (configuration not stated),.,.,.,32*,.,.
O=C(O)/C=C\c1ccccc1Oc1cccc(Cl)c1,-2,0,0,32*,-3,-6
CCCCC(C(=O)O)C(C)CC(=O)Nc1nccs1 (configuration not stated),.,.,.,2,.,.
O=c1[nH]c(-[n+]2ccc3ccccc3c2)c(/C=N/N=C(\[O-])c2ccccc2)s1,.,.,.,93*,.,.
CC(C)(C)OC(=O)N[C@@H](Cc1ccccc1)C(=O)N1CCC(C(=O)NCC(=O)O)CC1,.,.,.,3,.,.
CCOc1ccc(OCC)c(NC(=O)C2CCN(c3cnccn3)CC2)c1,.,.,.,3,.,.
CCCCSc1ccc(NC(=O)c2cccnc2)cc1,-3,1,-1,76*,-2,-2
O=C(O)c1cc([N+](=O)[O-])ccc1NCc1ccccc1Cl,-2,-3,-4,10,-3,-4
N#Cc1cc2c(=O)n3ccccc3nc2n(Cc2ccco2)c1=NC(=O)c1ccco1,1,7,7,54*,4,9
Cc1cc(-c2csc(N)n2)c(C)n1C,21,36,30,41*,70*,20
O=C(Nc1ccc2nc(-c3ccco3)c(-c3ccco3)nc2c1)NC1CC1,20,37,35,.,14,50*
COc1ccc(CNC(=O)CSc2nc3ccc(C)cc3[nH]2)cc1OC,.,.,.,-5,.,.
CCN(C(=O)COC(=O)c1ccccc1NCCO)C1CCS(=O)(=O)C1 (configuration not stated),.,.,.,1,.,.
Cc1ncc(CO)c(/C=N/Nc2ccc(C(F)(F)F)cn2)c1O,.,.,.,40*,.,.
O=C1C=C(NNC(=O)c2cccnc2)CC(c2ccco2)C1 (configuration not stated),3,4,-1,49*,7,6
CC(=O)c1cnc2c(-c3ccccc3)c(-c3ccccc3)nn2c1C,.,.,.,4,.,.
CN(C)/C=N/c1ncc(-c2ncc(C(F)(F)F)cc2Cl)cn1,-1,-1,0,1,-4,-4
